# From PubChem BioAssay
# Calls of active or inactive are those of the source.
# Columns and labels:
# [1] = small molecules captured by biotinylated probe aFSTL3 – biochemical, small-molecule microarray, fluorescence 635/667, stem cell growth factor project, primary screen (AID 1064); conditions: higher = more signal;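 note: measures binding of the biotinylated anti-FSTL3 antibody to printed compounds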
# [2] = binders from COS7 lysate, DM2A8 probe, primary screen, torsin A project, cell lysate, small-molecule microarray, fluorescence 635/667 (AID 1065); conditions: higher = more signal, COS7 lysate expressing mutant human TOR1A
# [3] = small molecules captured by biotinylated probe aFGF2 – biochemical, small-molecule microarray, fluorescence 635/667, stem cell growth factor project, primary screen (AID 1067); conditions: higher = more signal;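 note: measures binding of biotinylated aFGF2 protein to printed compounds on slides; z-score merges feature fluorescence and signal-to-noise across triplicate slides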
# [4] = small molecules captured by biotinylated probe aFGF10 – biochemical, small-molecule microarray, fluorescence 635/667, stem cell growth factor project, primary screen (AID 1071); conditions: higher = more signal;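 note: score merges 667 nm spot intensity and signal to noise from triplicate slides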
# [5] = biological target: Neurogenic locus notch homolog protein 2 (Homo sapiens) (UniProt Q04721); experiment: small molecules binding Notch2 protein – biochemical, small-molecule microarray, 635 nm fluorescence, stem cell growth factors, primary screen (AID 1073); conditions: higher = more signal
# Neurogenic locus notch homolog protein 2 (Homo sapiens), sequence (Q04721 whole entry, looked up, canonical isoform): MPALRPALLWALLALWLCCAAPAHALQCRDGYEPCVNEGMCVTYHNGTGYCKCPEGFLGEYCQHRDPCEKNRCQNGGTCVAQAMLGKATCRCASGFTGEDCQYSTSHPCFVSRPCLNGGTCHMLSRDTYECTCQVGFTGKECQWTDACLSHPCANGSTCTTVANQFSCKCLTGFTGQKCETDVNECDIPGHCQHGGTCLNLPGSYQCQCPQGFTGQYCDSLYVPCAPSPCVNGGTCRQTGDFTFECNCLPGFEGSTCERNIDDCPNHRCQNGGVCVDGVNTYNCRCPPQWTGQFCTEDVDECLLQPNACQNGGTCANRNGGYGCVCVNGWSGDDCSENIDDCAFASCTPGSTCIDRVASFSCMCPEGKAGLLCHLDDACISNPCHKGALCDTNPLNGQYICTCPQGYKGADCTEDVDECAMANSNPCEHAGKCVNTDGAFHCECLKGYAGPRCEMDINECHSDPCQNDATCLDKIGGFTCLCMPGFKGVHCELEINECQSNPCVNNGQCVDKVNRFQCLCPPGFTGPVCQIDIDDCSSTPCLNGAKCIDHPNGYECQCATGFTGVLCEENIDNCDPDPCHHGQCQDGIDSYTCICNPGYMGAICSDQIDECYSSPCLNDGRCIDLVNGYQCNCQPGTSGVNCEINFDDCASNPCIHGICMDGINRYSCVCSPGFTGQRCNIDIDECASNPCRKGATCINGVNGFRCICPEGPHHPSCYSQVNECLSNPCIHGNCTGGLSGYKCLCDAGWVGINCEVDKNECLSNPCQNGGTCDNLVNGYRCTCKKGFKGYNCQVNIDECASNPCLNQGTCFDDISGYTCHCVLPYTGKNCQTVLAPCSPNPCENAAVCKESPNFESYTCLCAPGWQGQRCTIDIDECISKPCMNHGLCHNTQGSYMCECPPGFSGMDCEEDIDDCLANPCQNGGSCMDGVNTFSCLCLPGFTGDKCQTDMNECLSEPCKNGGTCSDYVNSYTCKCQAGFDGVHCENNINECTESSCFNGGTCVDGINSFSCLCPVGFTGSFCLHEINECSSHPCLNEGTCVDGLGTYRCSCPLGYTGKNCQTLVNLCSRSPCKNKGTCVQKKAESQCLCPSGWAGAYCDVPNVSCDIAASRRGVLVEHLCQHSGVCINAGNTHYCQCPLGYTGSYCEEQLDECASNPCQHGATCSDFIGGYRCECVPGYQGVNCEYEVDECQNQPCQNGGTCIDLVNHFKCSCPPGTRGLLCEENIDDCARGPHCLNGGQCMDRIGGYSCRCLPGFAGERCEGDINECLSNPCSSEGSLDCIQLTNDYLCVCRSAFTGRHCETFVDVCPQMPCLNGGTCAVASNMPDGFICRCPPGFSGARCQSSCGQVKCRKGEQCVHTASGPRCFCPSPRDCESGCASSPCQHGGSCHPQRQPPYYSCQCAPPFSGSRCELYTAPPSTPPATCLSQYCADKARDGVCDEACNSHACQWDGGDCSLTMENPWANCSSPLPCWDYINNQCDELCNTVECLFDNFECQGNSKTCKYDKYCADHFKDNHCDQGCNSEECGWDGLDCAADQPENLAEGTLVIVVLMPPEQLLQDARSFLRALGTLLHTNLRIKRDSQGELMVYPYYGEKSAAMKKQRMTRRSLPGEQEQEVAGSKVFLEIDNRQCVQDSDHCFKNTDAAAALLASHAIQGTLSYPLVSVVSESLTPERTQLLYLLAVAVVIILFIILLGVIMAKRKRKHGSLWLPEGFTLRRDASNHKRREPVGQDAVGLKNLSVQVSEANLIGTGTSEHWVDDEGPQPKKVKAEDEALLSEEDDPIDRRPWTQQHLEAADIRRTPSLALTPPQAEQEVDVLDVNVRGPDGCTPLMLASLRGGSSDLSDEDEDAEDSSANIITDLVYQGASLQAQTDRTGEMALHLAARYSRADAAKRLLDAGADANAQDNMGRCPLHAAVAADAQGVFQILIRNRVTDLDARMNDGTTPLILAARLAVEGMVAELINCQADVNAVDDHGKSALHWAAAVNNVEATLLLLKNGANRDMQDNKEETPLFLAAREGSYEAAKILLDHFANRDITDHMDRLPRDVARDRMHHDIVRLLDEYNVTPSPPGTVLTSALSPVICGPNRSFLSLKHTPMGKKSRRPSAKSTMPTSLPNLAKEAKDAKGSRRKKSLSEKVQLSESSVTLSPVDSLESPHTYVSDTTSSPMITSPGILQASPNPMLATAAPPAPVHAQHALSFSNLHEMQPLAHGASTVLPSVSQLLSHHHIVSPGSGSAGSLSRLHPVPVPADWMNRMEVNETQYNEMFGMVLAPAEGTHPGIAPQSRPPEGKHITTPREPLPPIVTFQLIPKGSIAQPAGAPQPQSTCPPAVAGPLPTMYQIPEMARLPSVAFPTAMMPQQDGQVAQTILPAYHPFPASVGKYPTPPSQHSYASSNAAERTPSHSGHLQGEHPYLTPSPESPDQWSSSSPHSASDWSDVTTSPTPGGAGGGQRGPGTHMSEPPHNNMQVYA
# [6] = biological target: Pro-neuregulin-1, membrane-bound isoform (Homo sapiens) (UniProt Q02297); experiment: small molecules binding neuregulin-1 protein – biochemical, small-molecule microarray, fluorescence 635/667, psychiatric disease protein project, primary screen (AID 1075); conditions: NRG1 binding, 635 nm fluorescence, higher = more signal;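 note: score combines 667 nm spot fluorescence with signal to noise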
# Pro-neuregulin-1, membrane-bound isoform (Homo sapiens), sequence (Q02297 whole entry, looked up, the tested form may be a part, canonical isoform): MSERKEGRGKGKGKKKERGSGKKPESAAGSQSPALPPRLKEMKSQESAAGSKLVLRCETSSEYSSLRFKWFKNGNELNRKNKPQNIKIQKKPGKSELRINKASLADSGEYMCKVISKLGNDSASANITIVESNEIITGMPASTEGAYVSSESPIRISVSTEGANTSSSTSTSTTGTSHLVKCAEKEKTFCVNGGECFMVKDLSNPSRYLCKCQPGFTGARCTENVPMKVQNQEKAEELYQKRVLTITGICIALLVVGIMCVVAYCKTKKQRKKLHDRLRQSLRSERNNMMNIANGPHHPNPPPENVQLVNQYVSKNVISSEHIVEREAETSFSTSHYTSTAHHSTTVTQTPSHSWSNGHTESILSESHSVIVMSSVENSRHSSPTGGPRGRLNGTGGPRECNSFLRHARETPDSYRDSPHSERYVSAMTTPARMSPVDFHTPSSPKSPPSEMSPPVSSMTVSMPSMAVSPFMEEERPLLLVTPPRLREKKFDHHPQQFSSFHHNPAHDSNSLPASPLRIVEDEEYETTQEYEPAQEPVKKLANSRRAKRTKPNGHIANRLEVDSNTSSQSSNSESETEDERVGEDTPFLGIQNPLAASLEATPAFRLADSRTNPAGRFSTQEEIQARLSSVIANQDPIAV
# [7] = test system: Neuregulin-1 EGF-like domain; experiment: small molecules binding NRG1 EGF domain – biochemical, small-molecule microarray, 635 nm fluorescence, primary screen (AID 1081); conditions: higher = more signal;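 note: binding of the protein to compounds printed on small-molecule microarray slides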
# [8] = FRG1 expression reporter modulators in myotubes – cell-based, C2C12 myotubes, firefly/Renilla luciferase, luminescence, FRG1 inhibition for FSHD, primary screen (AID 1084); conditions: FRG1 promoter luciferase, higher = more signal, called active from +8 up or from −8 down
# [9] = small molecules captured by biotinylated probe aFST – biochemical, small-molecule microarray, fluorescence 635/667, stem cell growth factor project, primary screen (AID 1086); conditions: higher = more signal;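 note: score merges 667 nm fluorescence with signal-to-noise of each printed compound spot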
# [10] = binders of probe aHhip on microarray, primary screen, stem cell growth factor project, biochemical, small-molecule microarray, fluorescence 635/667 (AID 1087); conditions: higher = more signal;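 note: score merges spot fluorescence at 667nm with spot signal to noise ratio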
SMILES,composite z-score [1],composite z-score [2],composite z-score [3],composite z-score [4],composite z-score [5],composite z-score [6],composite z-score [7],z-score [8],composite z-score [9],composite z-score [10]
NCCCCCNC(=O)[C@H]1C[C@H]2C(=O)N3CCC[C@H]3C(=O)N2[C@H]1c1cccc(OCCO)c1,1.46,0.161,-0.0448,0.179,-0.0052,1.52,1.43,1.91 (inactive),0.534,0.0873
CCCCCCc1nc(Cc2cc(OC)c(OC)c(OC)c2)cc2c1[Si](C(C)C)(C(C)C)OC2,-0.288,-0.117,-0.0909,0.0277,-0.196,-0.184,-0.434,1.06 (inactive),-0.0763,-0.0427
CCCN1C(=O)[C@@]2(Cc3ccccc31)N=C(c1ccc(OCCCO)cc1)O[C@H]2c1ccccc1,0.654,0.27,-0.0909,0.181,0.697,1.55,1.21,-1.35 (inactive),0.193,-0.0852
O=C1C2C=CC(C(O)C3CC=CCC3)N(Nc3ccccc3)C2C(=O)N1c1ccccc1 (stereo not given),0.877,-0.129,0.122,0.397,1.61,1.3,1.28,-1.16 (inactive),1.89,-0.323
C[C@@H]1NC(=O)[C@@H](Cc2ccccc2)NC(=O)[C@@]23C(=O)N[C@@H](Cc4ccccc4)C2[C@H](C)[C@@]2(C)O[C@H]2C3/C=C/C/C=C\CNC1=O (stereo not given in full),-0.285,1.13,-0.149,-0.211,-0.787,-0.235,0.305,-0.323 (inactive),-0.263,-0.249
CCOC(=O)C[C@H]1[C@H](OC(=O)Cc2ccc3c(c2)OCO3)[C@@H](NC(=O)C2CCCCC2)c2cc(OCCCO)ccc2N1C(=O)c1ccccc1,0.0113,-0.155,-0.112,0.117,0.0925,-0.127,0.65,-1.14 (inactive),-0.0611,-0.0994
CCCCC(CC)C(O)C1C=CC2C(=O)N(c3ccccc3)C(=O)C2N1Nc1ccccc1F (stereo not given),0.0758,0.39,0.151,0.972,1.54,-0.144,1.21,0.39 (inactive),0.727,-0.123
CC1CC/C=C\[C@H]2OC34C=CCN(c5ccc6ccccc6c5)C(=O)[C@H]3N(CCCO)C(=O)[C@@H]4C2C(=O)O1 (stereo not given in full),0.932,-0.541,-0.188,-1.25,-0.746,1.19,-0.459,2.62 (inactive),-0.757,-0.19
O=C1C2C=CC(C(O)c3ccco3)N(Nc3ccccc3F)C2C(=O)N1c1ccccc1 (stereo not given),-0.111,-0.501,0.134,0.458,1.02,1.32,0.894,0.793 (inactive),0.931,-0.173
CN(C)CCCCCCNC(=O)[C@@H]1C[C@@H]2C(=O)N3CCC[C@H]3C(=O)N2[C@@H]1c1cccc(OCCO)c1,0.117,2.09,0.1,1.11,0.623,0.755,1.48,3.21 (inactive),0.518,-0.0296
CC(C)[Si](C#C[Si](C(C)C)(C(C)C)C(C)C)(O[C@H](c1ccccc1)c1cn(Cc2ccccc2)nn1)C(C)C,-0.353,0.213,-0.1,0.311,0.615,-0.16,0.928,0.133 (inactive),0.276,0.0808
CCOC(=O)C[C@H]1[C@H](OC(=O)c2ccccc2-c2ccccc2)[C@@H](NC(=O)c2ccc3ccccc3n2)c2cc(OCCCO)ccc2N1C(=O)Cc1ccc(OC)cc1,0.139,0.394,-0.0715,0.158,0.383,0.336,0.028,0.63 (inactive),0.311,-0.142
COC(=O)[C@@]1(Cc2ccc(F)cc2)[C@H]2c3cc(C(=O)N(C)C)n(CCc4ccc(OC)c(Br)c4)c3C[C@H]2CN1C(=O)c1ccccc1,0.859,-0.694,0.361,0.675,0.716,0.988,1.29,3.92 (inactive),1.48,0.424
COc1cc(NN2C(C(O)c3ccco3)C=CC3C(=O)N(C)C(=O)C32)cc(OC)c1OC (stereo not given),0.256,0.504,0.083,0.27,0.578,1.4,1.38,-0.389 (inactive),0.775,0.837
COC(=O)C(CC#Cc1ccc2c(c1)[C@]1(C(=O)N2)[C@H](c2ccc(O)cc2)N2[C@H](c3ccccc3)[C@H](c3ccccc3)OC(=O)[C@H]2[C@@H]1C(=O)NC[C@H](O)c1ccccc1)C(=O)OC,-0.14,0.249,-0.0592,1.06,0.791,-0.0744,1.4,0.798 (inactive),0.257,0.0749
COC(=O)[C@@H]1N=C(c2ccc(OCCCO)cc2)O[C@@H]1c1ccccc1,0.497,-0.0336,-0.103,-0.789,-0.997,0.403,0.326,7.16 (inactive),-0.456,0.176
COc1cc2c(cc1O)C=[N+](Cc1sc3ccccc3c1Cl)CC2,0.172,-0.0743,-0.0999,0.1,1.06,-0.102,1.48,0.432 (inactive),-0.161,0.0178
CC1CC/C=C\[C@H]2OC34C=CCN(Cc5ccccc5)C(=O)[C@H]3N(C(CO)C(C)C)C(=O)[C@@H]4C2C(=O)O1 (stereo not given in full),0.342,-0.153,-0.049,-0.0095,-0.68,0.491,1.39,1.32 (inactive),-0.368,-0.0169
CCOc1cc(C(O)C2C=CC3C(=O)NC(=O)C3N2Nc2ccc(Cl)cc2Cl)ccc1O (stereo not given),0.0596,-0.565,0.042,-0.246,-0.463,-0.226,-0.885,0.59 (inactive),0.0054,-0.297
COC(=O)[C@@H]1N=C(c2ccc(OCCCO)cc2)O[C@@H]1C,0.0684,0.331,-0.0627,0.509,0.108,-0.519,0.155,5.05 (inactive),0.195,0.0139
NCCCCCNC(=O)[C@@H]1C[C@@H]2C(=O)N[C@@H](CCCCN)C(=O)N2[C@@H]1c1ccc(O)cc1,0.266,0.726,-0.0213,0.491,1.39,2.02,1.29,1.08 (inactive),0.865,0.23
O=C1CS(=O)(=O)C(c2cccc([N+](=O)[O-])c2)N1c1ccccc1 (stereo not given),0.63,1.79,0.467,0.446,0.936,1.66,1.19,-0.997 (inactive),0.822,1.56
C=CCNC(=O)[C@@H]1[C@H]2C(=O)O[C@H](c3ccccc3)[C@H](c3ccccc3)N2[C@H](c2ccccc2OCCO)[C@@]12C(=O)N(C(=O)OCCOC)c1ccc(C#CC3(O)CCCCCC3)cc12,-0.249,0.356,-0.0004,0.427,1.14,1.16,1.14,-0.257 (inactive),0.771,-0.0994
